Measured values taken from PubChem BioAssay (NCI).
This is part of a sample that, as a whole, favours compounds with a hit. Of some 79,000 tested, about 15% had one in any assay. Calls of active or inactive are those of the source. Rule as the data show it: active = growth inhibition above about 70%; inactive = the rest.

Assay: NCI Yeast Anticancer Drug Screen. Data for the sgs1 mgt1 strain (AID 161);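 also: 0% = growth of cultures given vehicle only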
Conditions: S. cerevisiae sgs1 mgt1 strain, active compounds read high
Description: Growth inhibition of yeast strains with defined genetic alterations is measured as a screen for potential anti-cancer activity. Selected strains with alterations in DNA damage repair or cell cycle control were exposed to compounds and growth inhibition was measured relative to vehicle treated controls. The strain used in this assay is sgs1 mgt1

[1] = at 5.0 µM (retest, dose inferred, filed as 0.5)
[2] = at 50.0 µM (retest, dose inferred, filed as 5.0)

SMILES	growth inhibition [1]	growth inhibition [2]	growth inhibition (at 50.0 µM)
c1ccc(C2=NOC3(c4ccccc4)SC4CCCCC4CN23)cc1 (configuration not stated)	10% (inactive)	97% (active)	92.4% (active)
C=CC1(NC(=O)c2ccccc2)CCC(C(C)(C)C)CC1 (configuration not stated)	-5% (inactive)	94% (active)	43.6% (inactive)
CCCCCCCCCCCCCCCCCC[N+]1(CC)CCCCC1	99% (active)	99% (active)	91.5% (active)
c1ccc(CN2CCC3(CC2)SSC2(CCN(Cc4ccccc4)CC2)SS3)cc1	5% (inactive)	35% (inactive)	30.9% (inactive)
C(=C\c1cnnc2ccccc12)/c1ccco1	6% (inactive)	39% (inactive)	29.4% (inactive)
Nc1nn2c(C(Br)Br)cc(C(Br)Br)nc2c1[N+](=O)[O-]	100% (active)	100% (active)	99.5% (active)
O=C(O)CCSc1ncnc2nc[nH]c12	0% (inactive)	-24% (inactive)	-30.5% (inactive)
CC(=O)Nc1ccc2c(c1)C(S)c1ccccc1-2 (configuration not stated)	2% (inactive)	53% (inactive)	46.6% (inactive)
ICCCCCCCCCC[n+]1ccc2ccccc2c1	52% (inactive)	99% (active)	89.3% (active)
CCOc1nc(N)nc(C)c1N=Nc1ccc(Cl)cc1Cl	5% (inactive)	88% (active)	22.4% (inactive)
O=S(=O)(c1ccc(NC(=S)NCc2ccncc2)cc1)N1CCCCC1	-14% (inactive)	-13% (inactive)	10.7% (inactive)
CCCOc1ccc(/C=N/NC(N)=S)cc1	16% (inactive)	74% (active)	69.7% (inactive)
Cc1ccc2ccc(C(Nc3ccccc3)c3ccncc3)c(O)c2n1 (configuration not stated)	4% (inactive)	87% (active)	43.5% (inactive)
CCCCCN=Cc1c(O)c(O)c(C(C)C)c2cc(C)c(-c3c(C)cc4c(C(C)C)c(O)c(O)c(C=NCCCCC)c4c3O)c(O)c12	2% (inactive)	50% (inactive)	71.8% (active)
